The test system of assay [1] is Wnt5a (protein binding on small-molecule microarray). Kind of assay: Wnt5a binders on small-molecule microarray, primary screen, biophysical, 635/667 nm fluorescence (AID 1142).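 Also: fluorescence read at 667 nm with signal to noise per printed feature.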 The note with it: 635 nm fluorescence, higher = more signal.
A short description of assay [2]: cell viability in Huh7 cells, primary screen, cytotoxicity control for HCV replication inhibitor project, CellTiter-Glo luminescence, basal, 48 h (AID 1143).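 Also: Huh7 hepatoma cells carrying a hepatitis C replication reporter with no stimulus; test concentration not given here.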 Conditions: Huh7 HCV replicon, higher = more signal, called active from +8 up or from −8 down.
A short description of assay [3]: P. aeruginosa biofilm formation inhibitors, primary screen, PAO1 strain, BacTiter-Glo luminescence, LB-PBS (AID 1144). The note with it: 12 h, higher = more signal.
Assay [4] can be described thus: CREB reporter modulators without forskolin, primary screen, cell-based, PC12, CRE-LacZ reporter, unstimulated (AID 1145). Conditions: no forskolin, luminescence, 4.5 h, higher = more signal, called active from +8 up or from −8 down.
Assay [5] is described as follows: CREB reporter modulators under forskolin, primary screen, cell-based, PC12, CRE-LacZ reporter, forskolin-stimulated (AID 1146).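 Also: PC12 cells with 6xCRE LacZ reporter stimulated by forskolin 10 µM; beta-galactosidase reporter signal reflecting CREB driven transcription.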 The note with it: luminescence, 4.5 h, higher = more signal, called active from +8 up or from −8 down.
Assay [6] concerns the target Streptavidin (Streptomyces avidinii) (UniProt P22629). Kind of assay: streptavidin binders on small-molecule microarray, primary screen, artefact control for SMM compound annotation, biophysical, 635/667 nm fluorescence (AID 1147).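 Also: signal reflects streptavidin binding to arrayed compounds as a control protein.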 The note with it: streptavidin binding, higher = more signal.
Assay [7] is described as follows: small-molecule binders of probe aInhba, primary screen, biochemical, small-molecule microarray, 635/667 nm fluorescence (AID 1148).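 Also: score merges 667nm spot fluorescence with signal-to-noise for antibody binding to printed compounds.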 Conditions: higher = more signal.
Assay [8] addresses Torsin-1A (Homo sapiens) (UniProt O14656). Kind of assay: torsin A binders from cell lysate, primary screen, small-molecule microarray, wild-type, 635/667 nm (AID 1149). Conditions: COS7 hTOR1A-WT lysate, 635 nm fluorescence, higher = more signal.
For assay [9] the target is unchanged. The experiment in a line: small-molecule binders of mutant TOR1A in lysate, primary screen, cell lysate, small-molecule microarray, COS7 lysate, 635/667 nm fluorescence (AID 1150).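 Also: score pools 667 nm emission and signal to noise measuring lysate protein binding.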 The note with it: COS7 hTOR1A mutant lysate, 635 nm fluorescence, higher = more signal.
Assay [10] deals with Sonic hedgehog protein (Shh). The experiment in a line: small-molecule binders of Shh protein, primary screen, biochemical, small-molecule microarray, 635/667 nm fluorescence (AID 1151).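 Also: Shh protein binding to compounds spotted on small-molecule microarray slides; score combines spot fluorescence intensity with signal-to-noise across triplicate slides.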 The note with it: small-molecule microarray binding, 635 nm fluorescence; higher = more signal.
Assay [11] in a line: E. coli DRC41 culture turbidity changes, primary screen, E. coli filamentation inducer project, strain DRC41, OD650, 48 h (AID 1152).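 Also: E. coli MC1000 strain DRC41 lacking acrAB efflux pump and sulA.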 The note with it: E. coli DRC41 (acrAB sulA), higher = more signal, called active from +8 up or from −8 down.
The nature of assay [12]: small-molecule binders of probe aLefty1, primary screen, biochemical, small-molecule microarray, 635/667 nm fluorescence (AID 1153).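 Also: score merges spot fluorescence with signal-to-noise ratio from the scanned slide images.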 Conditions: higher = more signal.
Assay [13] in a line: PSAC antagonists in infected red cells, primary screen, cell-based, P. falciparum Indochina, OD700, 1 h (AID 1154). The note with it: P. falciparum Indochina infected RBC osmotic lysis, higher = more signal, called active from +8 up or from −8 down.
Assay [14] in a line: PSAC antagonists in infected red cells, primary screen, cell-based, P. falciparum Indochina, OD700, 2 h (AID 1155).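 Also: lysis reports solute entry through the parasite surface anion channel PSAC; channel blockers reduce lysis of infected cells.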 Conditions: P. falciparum Indochina infected erythrocytes, osmotic lysis OD700; higher = more signal, called active from +8 up or from −8 down.
Assay [15] is described as follows: osmotic lysis modulators in infected erythrocytes, primary screen, PSAC antagonist project, cell-based, P. falciparum Indochina, OD700, 3 h (AID 1156). Conditions: higher = more signal, called active from +8 up or from −8 down.
A short description of assay [16]: PSAC antagonists in infected red cells, primary screen, cell-based, P. falciparum Indochina, OD700, 18 h (AID 1157). The note with it: P. falciparum Indochina infected erythrocytes, osmotic lysis OD700, 18 h; higher = more signal, called active from +8 up or from −8 down.
Assay [17] in a line: modulators of S6 phosphorylation in cells, primary screen, cell-based, A549, cytoblot, luminescence, serum-stimulated (AID 1158).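 Also: serum-stimulated A549 lung adenocarcinoma cells; signal is phosphorylated S6 detected by cytoblot immunostaining with HRP secondary.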 Conditions: A549 phospho-S6 cytoblot, 5 h, higher = more signal.
Assay [18] addresses NADPH oxidase 2 (Homo sapiens) (UniProt P04839). Kind of assay: NOX2-dependent H2O2 signal modulators, primary screen, NOX inhibitor project, cell-based, HEK293-NOX2, PMA-stimulated, Amplex Red fluorescence (AID 1159). Also: test concentration not given here. Conditions: 45 min, higher = more signal, called active from +8 up or from −8 down.
Assay [19] has as its target NADPH oxidase 4 (Homo sapiens) (UniProt Q9NPH5). The experiment in a line: NOX4-dependent H2O2 signal modulators, primary screen, NOX inhibitor project, cell-based, HEK293-NOX4, tetracycline-induced, Amplex Red fluorescence (AID 1160). The note with it: 45 min, higher = more signal, called active from +8 up or from −8 down.
The target in assay [20] is NADPH oxidase 5 (Homo sapiens) (UniProt Q96PH1). Kind of assay: NOX5-dependent H2O2 signal modulators, primary screen, NOX inhibitor project, cell-based, HEK293-NOX5, Amplex Red fluorescence (AID 1161). The note with it: HEK293-NOX5, ionomycin, 45 min, higher = more signal.
Chain of NADPH oxidase 5 (Homo sapiens) (Q96PH1 whole entry, looked up): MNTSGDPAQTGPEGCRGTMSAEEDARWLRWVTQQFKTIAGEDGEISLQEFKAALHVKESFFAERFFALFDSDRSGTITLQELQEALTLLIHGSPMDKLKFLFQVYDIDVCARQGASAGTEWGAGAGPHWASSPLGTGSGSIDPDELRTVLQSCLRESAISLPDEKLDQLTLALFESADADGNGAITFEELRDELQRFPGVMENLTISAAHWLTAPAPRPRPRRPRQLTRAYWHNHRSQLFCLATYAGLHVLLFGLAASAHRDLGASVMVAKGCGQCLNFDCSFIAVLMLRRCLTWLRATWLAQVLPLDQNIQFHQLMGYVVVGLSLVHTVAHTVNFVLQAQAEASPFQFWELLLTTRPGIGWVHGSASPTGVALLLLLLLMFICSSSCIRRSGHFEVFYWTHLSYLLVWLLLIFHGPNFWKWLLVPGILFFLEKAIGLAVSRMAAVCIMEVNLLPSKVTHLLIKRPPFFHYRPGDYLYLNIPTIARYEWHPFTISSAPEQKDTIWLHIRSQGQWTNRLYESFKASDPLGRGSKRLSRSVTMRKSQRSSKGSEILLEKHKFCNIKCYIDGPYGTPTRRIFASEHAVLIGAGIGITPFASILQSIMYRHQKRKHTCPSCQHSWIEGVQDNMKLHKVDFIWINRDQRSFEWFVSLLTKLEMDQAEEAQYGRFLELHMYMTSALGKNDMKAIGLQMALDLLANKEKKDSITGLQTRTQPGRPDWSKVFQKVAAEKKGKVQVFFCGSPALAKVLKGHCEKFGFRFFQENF

SMILES strings stand for the structures. The source made the active and inactive calls. Unless noted, no rule for the calls is given here.

Chain of NADPH oxidase 4 (Homo sapiens) (Q9NPH5 whole entry, looked up): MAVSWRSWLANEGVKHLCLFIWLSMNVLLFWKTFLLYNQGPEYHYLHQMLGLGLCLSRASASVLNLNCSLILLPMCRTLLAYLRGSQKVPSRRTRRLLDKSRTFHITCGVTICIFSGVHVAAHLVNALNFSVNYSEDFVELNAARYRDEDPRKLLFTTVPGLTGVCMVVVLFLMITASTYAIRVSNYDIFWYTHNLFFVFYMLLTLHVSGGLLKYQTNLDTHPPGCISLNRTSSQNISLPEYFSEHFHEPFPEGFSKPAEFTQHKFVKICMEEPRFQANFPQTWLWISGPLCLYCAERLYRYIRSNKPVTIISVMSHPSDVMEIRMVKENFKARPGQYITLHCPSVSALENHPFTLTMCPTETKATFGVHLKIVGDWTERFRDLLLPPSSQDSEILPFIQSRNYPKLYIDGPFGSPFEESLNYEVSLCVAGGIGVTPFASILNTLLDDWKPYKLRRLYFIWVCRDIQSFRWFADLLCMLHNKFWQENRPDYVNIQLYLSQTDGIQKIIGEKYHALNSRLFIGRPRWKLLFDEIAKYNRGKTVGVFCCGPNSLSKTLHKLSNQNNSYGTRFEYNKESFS
Chain of Torsin-1A (Homo sapiens) (O14656 whole entry, looked up): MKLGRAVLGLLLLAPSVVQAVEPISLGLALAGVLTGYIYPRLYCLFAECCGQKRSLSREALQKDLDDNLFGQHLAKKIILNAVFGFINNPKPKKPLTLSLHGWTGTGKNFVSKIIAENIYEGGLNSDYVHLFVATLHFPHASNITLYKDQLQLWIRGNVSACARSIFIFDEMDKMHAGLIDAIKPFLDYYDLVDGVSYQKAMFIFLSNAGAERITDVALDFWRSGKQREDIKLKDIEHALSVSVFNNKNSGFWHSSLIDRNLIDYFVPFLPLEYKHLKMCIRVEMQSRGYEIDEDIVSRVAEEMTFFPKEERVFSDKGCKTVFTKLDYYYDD
Chain of Streptavidin (Streptomyces avidinii) (P22629 whole entry, looked up): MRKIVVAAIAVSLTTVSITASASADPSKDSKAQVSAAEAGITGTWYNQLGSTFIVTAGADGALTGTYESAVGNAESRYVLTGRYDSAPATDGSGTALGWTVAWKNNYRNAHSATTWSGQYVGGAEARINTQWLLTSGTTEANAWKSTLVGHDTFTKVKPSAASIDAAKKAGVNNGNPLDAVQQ
Chain of NADPH oxidase 2 (Homo sapiens) (P04839 whole entry, looked up): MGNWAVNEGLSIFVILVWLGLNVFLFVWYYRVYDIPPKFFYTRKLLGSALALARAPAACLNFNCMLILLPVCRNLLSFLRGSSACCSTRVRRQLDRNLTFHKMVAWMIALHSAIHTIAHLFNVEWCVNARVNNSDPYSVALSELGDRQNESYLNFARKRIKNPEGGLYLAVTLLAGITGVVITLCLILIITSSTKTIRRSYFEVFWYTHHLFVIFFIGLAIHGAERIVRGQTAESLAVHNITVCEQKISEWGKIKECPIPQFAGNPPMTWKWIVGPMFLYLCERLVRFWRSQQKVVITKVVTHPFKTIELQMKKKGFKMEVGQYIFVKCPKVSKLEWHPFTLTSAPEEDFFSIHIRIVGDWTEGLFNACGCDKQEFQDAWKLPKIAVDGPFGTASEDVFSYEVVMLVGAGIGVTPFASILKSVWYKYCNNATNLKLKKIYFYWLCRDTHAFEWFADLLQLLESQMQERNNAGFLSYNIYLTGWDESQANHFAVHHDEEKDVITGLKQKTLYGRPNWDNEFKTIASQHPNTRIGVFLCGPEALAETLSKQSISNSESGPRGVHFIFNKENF

In the case of `CCCNC(=O)[C@@]1(Sc2ccc(C)cc2)CC(=O)N(C(C)C)[C@@H]1c1ccc(CO)cc1I`, the composite z-score was -0.272 in assay [1]; -1 in [6]; -0.186 in [7]; 0.0671 in the assay with Torsin-1A (Homo sapiens) [8]; 0.157 with Torsin-1A (Homo sapiens) [9]; -0.42 in assay [10]. In addition, the composite z-score in [12] is -0.0046. Besides, the z-score in assay [2] is -1.07 (inactive); in assay [3], 0.767 (inactive); in assay [4], -0.412 (inactive); in assay [5] it was 0.892 (inactive); in assay [11], -0.236 (inactive); in [13] it was 5.82 (inactive). The z-score in [14] was 0.424 (inactive); in assay [15], 0.0627 (inactive); in assay [16], 0.108 (inactive); in assay [17], -0.198; in assay [18], 2.46 (inactive); in assay [19] it was -2.43 (inactive). In addition, in assay [20], the z-score worked out at 0.276.
Turning to `CCN(CC)c1ccc(N2CC=CC34O[C@@H]5C=CCCOC(=O)C5[C@H]3C(=O)N(CCO)[C@@H]4C2=O)cc1` (stereo not given in full), the composite z-score in assay [1] is -0.546; in assay [6], -1.02; in [7], -0.163; in the assay with Torsin-1A (Homo sapiens) [8], -0.894; with Torsin-1A (Homo sapiens) [9] it was -1.42; in assay [10], -0.0352. The molecule further registered a composite z-score in [12] of -0.155. For the same molecule, the z-score was -0.055 (inactive) in [2]; -0.167 (inactive) in [3]; 0.191 (inactive) in assay [4]; 0.0371 (inactive) in assay [5]; 0.286 (inactive) in assay [11]; 1.03 (inactive) in assay [13]. In addition, the z-score was 0.537 (inactive) in assay [14]; 0.836 (inactive) in assay [15]; 0.159 (inactive) in assay [16]; -0.616 in [17]; 0.697 (inactive) in assay [18]; -0.513 (inactive) in assay [19]. This molecule showed a z-score in assay [20] of 1.11.
As for `C=CCN1C(=O)[C@]2(O[C@H](CCO)[C@@H]([Si](C)(C)c3ccc(OC)cc3)[C@@H]2C)c2cc(NC(=O)c3ccc(OC)cc3)ccc21`, the composite z-score in assay [1] stood at 0.211; in assay [6] it was 0.535; in assay [7] it was 0.0541; with Torsin-1A (Homo sapiens) [8], 0.598; with Torsin-1A (Homo sapiens) [9] it was 0.726; in assay [10] it was 2.11. This molecule had a composite z-score in [12] of 0.0494. Moreover, the z-score was -7.99 (inactive) in assay [2]; -0.236 (inactive) in assay [3]; 15.2 (active) in assay [4]; -1.43 (inactive) in assay [5]; -1.25 (inactive) in assay [11]; 7.31 (inactive) in [13]. Further, the z-score was 2.69 (inactive) in [14]; -0.357 (inactive) in [15]; 1.3 (inactive) in assay [16]; -0.309 in assay [17]; -3.97 (inactive) in [18]; -0.48 (inactive) in assay [19]. For the same molecule, the z-score in assay [20] turned out to be 1.38.
As for `NC(=O)[C@H]1[C@@H]2C(=O)O[C@@H](c3ccccc3)[C@@H](c3ccccc3)N2[C@@H](c2ccc(O)cc2)[C@]12C(=O)Nc1ccccc12`, the composite z-score was -0.355 in [1]; -1.08 in [6]; -0.128 in assay [7]; -1.54 in the assay with Torsin-1A (Homo sapiens) [8]; -1.73 in the assay with Torsin-1A (Homo sapiens) [9]; -0.96 in assay [10]. In addition, in assay [12], the composite z-score was -0.18. The z-score was -0.0816 (inactive) in assay [2]; 0.191 (inactive) in assay [3]; -0.141 (inactive) in assay [4]; 0.272 (inactive) in [5]; -0.261 (inactive) in assay [11]; 3.33 (inactive) in [13]. For the same molecule, the z-score in assay [14] is 1.23 (inactive); in assay [15], 0.217 (inactive); in assay [16], 0.515 (inactive); in [17], -0.471; in assay [18], -0.741 (inactive); in [19], -0.988 (inactive). The z-score in assay [20] worked out at 0.572.
For `CC(C)C[C@@H]1NC(=O)[C@H]2C[C@@H](C(=O)NCCCCCN)[C@@H](c3cccc(OCCO)c3)N2C1=O`, the composite z-score in assay [1] is -0.0295; in assay [6], -0.174; in [7], -0.008; with Torsin-1A (Homo sapiens) [8] it was 0.67; with Torsin-1A (Homo sapiens) [9], 0.207; in assay [10], -0.414. Besides, the composite z-score in assay [12] is -0.0172. Further, the z-score in [2] was -0.707 (inactive); in [3] it was -0.887 (inactive); in assay [4], 0.273 (inactive); in assay [5], -0.673 (inactive); in assay [11], 1.25 (inactive); in [13] it was 3.07 (inactive). Also, the z-score in [14] is -0.328 (inactive); in assay [15], 2.27 (inactive); in [16], -2.15 (inactive); in [17], 2.13; in assay [18], 1.33 (inactive); in [19], 0.993 (inactive). This molecule also yielded a z-score in assay [20] of 2.1.
As to `CN1C(=O)C2C=CC(C(O)c3ccc(F)cc3)N(NC(=O)OC(C)(C)C)C2C1=O` (stereo not given), the composite z-score in [1] is 0.155; in [6], 1.43; in assay [7], 0.0705; in the assay with Torsin-1A (Homo sapiens) [8] it was 0.0284; with Torsin-1A (Homo sapiens) [9], -0.0455; in [10], -0.761. Besides, the composite z-score in assay [12] is 0.101. For the same molecule, the z-score in assay [2] was -0.134 (inactive); in assay [3], 0.193 (inactive); in assay [4], 0.436 (inactive); in assay [5] it was 0.84 (inactive); in assay [11] it was -1.73 (inactive); in [13], -0.468 (inactive). Moreover, the z-score in assay [14] is 0.477 (inactive); in assay [15], 0.008 (inactive); in [16], 0.901 (inactive); in assay [17], -1.28; in [18], -0.46 (inactive); in [19], -0.56 (inactive). This molecule had a z-score in assay [20] of -0.481.
As for `CC(C)N1CC=CC23O[C@@H]4/C=C\CCCOC(=O)C4[C@H]2C(=O)N(CCCCCCO)[C@@H]3C1=O` (stereo not given in full), the composite z-score in [1] was -0.0379; in [6], -1.13; in [7], -0.205; in the assay with Torsin-1A (Homo sapiens) [8], -0.14; in the assay with Torsin-1A (Homo sapiens) [9], 0.55; in assay [10], -0.0836. Further, the composite z-score in assay [12] stood at 0.248. For the same molecule, the z-score in [2] is 0.0722 (inactive); in assay [3], -0.0303 (inactive); in assay [4] it was -0.48 (inactive); in assay [5], -1.02 (inactive); in assay [11], 2.15 (inactive); in assay [13] it was 0.904 (inactive). Moreover, the z-score is 0.0039 (inactive) in assay [14]; 0.622 (inactive) in assay [15]; 0.133 (inactive) in assay [16]; 0.842 in assay [17]; 1 (inactive) in [18]; 0.105 (inactive) in assay [19]. In assay [20], the z-score was found to be 1.92.
Turning to `COCC(=C=CC[C@H](O)c1cccc(OCCO)c1)C[C@H](O)COCc1ccccc1`, the composite z-score in assay [1] is 0.191; in [6], -0.599; in assay [7] it was 0.264; with Torsin-1A (Homo sapiens) [8], 2.41; in the assay with Torsin-1A (Homo sapiens) [9], 1.31; in assay [10], 1.28. Also, the composite z-score in assay [12] is 0.213. The z-score in [2] is -0.33 (inactive); in [3], -0.218 (inactive); in [4], 5.03 (inactive); in assay [5], 1.74 (inactive); in [11] it was -0.0371 (inactive); in assay [13] it was 9.2 (active). The z-score in [14] is 1.07 (inactive); in assay [15], 0.307 (inactive); in assay [16], 0.404 (inactive); in assay [17], -0.234; in assay [18] it was -0.436 (inactive); in assay [19], -0.797 (inactive). Moreover, in assay [20], the z-score is -1.39.

Source of the values: PubChem BioAssay.
